Results reported in PubChem BioAssay AID1159580 (chemical genetic matrix, 2015).
Screen size: about 5,500 compounds; about 2,000 (36%) were called active. Not shown: some 18% with an inconclusive outcome. No stated cut-off is given here; in the data, active means normalized growth mostly below about 0.91 (no sharp cut-off); inconclusive means no clear call, values can overlap the other calls; inactive means mostly above about 0.92. The list shows a part of the results.

Test: chemical genetic growth profiling, strain panel (AID 1159580);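 further: tested at 20 µM; growth read once vehicle control cultures reached saturation at 30 °C; 1 = growth at the plate median or of vehicle wells; lower values mean less growth of the strain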
Conditions: growth OD

Measured: normalized growth

Cc1cc(/C=C/c2ccc3cc(N(C)C)ccc3[n+]2C)c(C)n1-c1ccccc1
inactive: S. cerevisiae deletion strains, locus YJR066W, strain TOR1, active compounds read low 0.948 | S. cerevisiae deletion strains, locus YKL068W, active compounds read low 1.03 | S. cerevisiae deletion strains, locus YKL085W, strain MDH1 (second series), active compounds read low 1.03 | S. cerevisiae deletion strains, locus YKL085W, strain MDH1, active compounds read low 1.03 | S. cerevisiae deletion strains, locus YKR001C, strain vps1, active compounds read low 0.987 | S. cerevisiae deletion strains, locus YKR026C, strain gcn3, active compounds read low 1.01 | S. cerevisiae deletion strains, locus YKR091W, strain srl3, active compounds read low 1.02 | S. cerevisiae deletion strains, locus YLL001W, strain dnm1, active compounds read low 0.934 | S. cerevisiae deletion strains, locus YLL041C, strain sdh2, active compounds read low 1.03 | S. cerevisiae deletion strains, locus YLR039C, strain RIC1, active compounds read low 0.703 | S. cerevisiae deletion strains, locus YLR102C, strain apc9, active compounds read low 1.01 | S. cerevisiae deletion strains, locus YLR113W, strain HOG1, active compounds read low 1.02 | S. cerevisiae deletion strains, locus YLR258W, strain gsy2, active compounds read low 0.986 | S. cerevisiae deletion strains, locus YLR262C, strain YPT6, active compounds read low 0.776 | S. cerevisiae deletion strains, locus YLR268W, strain sec22, active compounds read low 0.919 | S. cerevisiae deletion strains, locus YLR330W, strain CHS5, active compounds read low 1 | S. cerevisiae deletion strains, locus YLR357W, strain rsc2, active compounds read low 1.09 | S. cerevisiae deletion strains, locus YLR370C, strain arc18, active compounds read low 0.986 | S. cerevisiae deletion strains, locus YLR371W, strain rom2, active compounds read low 1.02 | S. cerevisiae deletion strains, locus YLR384C, strain iki3, active compounds read low 1 | S. cerevisiae deletion strains, locus YML032C, strain rad52, active compounds read low 0.947 | S. cerevisiae deletion strains, locus YML120C, strain ndi1, active compounds read low 0.93 | S. cerevisiae deletion strains, locus YML124C, strain tub3, active compounds read low 1.02 | S. cerevisiae deletion strains, locus YMR078C, strain ctf18, active compounds read low 1.02 | S. cerevisiae deletion strains, locus YMR205C, strain PFK2, active compounds read low 1.04 | S. cerevisiae deletion strains, locus YMR223W, strain ubp8, active compounds read low 0.949 | S. cerevisiae deletion strains, locus YMR231W, strain pep5, active compounds read low 1.01 | S. cerevisiae deletion strains, locus YNL183C, strain NPR1, active compounds read low 0.962 | S. cerevisiae deletion strains, locus YNL250W, strain rad50, active compounds read low 1.02 | S. cerevisiae deletion strains, locus YNL271C, strain bni1, active compounds read low 1.02 | S. cerevisiae deletion strains, locus YNL298W, strain CLA4, active compounds read low 1.01 | S. cerevisiae deletion strains, locus YNL322C, strain KRE1 (second series), active compounds read low 1.01 | S. cerevisiae deletion strains, locus YNR049C, strain mso1, active compounds read low 1.01 | S. cerevisiae deletion strains, locus YOL012C, strain htz1 0.461 | S. cerevisiae deletion strains, locus YOL147C, strain pex11, active compounds read low 0.999 | S. cerevisiae deletion strains, locus YOR001W, strain rrp6, active compounds read low 0.954 | S. cerevisiae deletion strains, locus YOR061W, strain CKA2, active compounds read low 0.909 | S. cerevisiae deletion strains, locus YOR069W, strain VPS5, active compounds read low 0.995 | S. cerevisiae deletion strains, locus YOR136W, strain idh2, active compounds read low 0.997 | S. cerevisiae deletion strains, locus YOR144C, strain elg1, active compounds read low 1 | S. cerevisiae deletion strains, locus YOR184W, strain ser1, active compounds read low 0.928 | S. cerevisiae deletion strains, locus YOR231W, strain MKK1, active compounds read low 1.01 | S. cerevisiae deletion strains, locus YOR290C, strain snf2, active compounds read low 0.947 | S. cerevisiae deletion strains, locus YOR316C, strain cot1, active compounds read low 1.01 | S. cerevisiae deletion strains, locus YPL078C, strain atp4, active compounds read low 0.96 | S. cerevisiae deletion strains, locus YPL240C, strain hsp82, active compounds read low 1.01 | S. cerevisiae deletion strains, locus YPL256C, strain CLN2, active compounds read low 1.02 | S. cerevisiae deletion strains, locus YPR119W, strain clb2, active compounds read low 1.01 | S. cerevisiae deletion strains, locus YPR141C, strain kar3, active compounds read low 1.04 | S. cerevisiae deletion strains, locus YPR163C, strain tif3, active compounds read low 1.01 | S. cerevisiae deletion strains, locus YPR167C, strain met16, active compounds read low 0.989
active: S. cerevisiae deletion strains, locus YKL160W, strain elf1, active compounds read low 0.829 | S. cerevisiae deletion strains, locus YKL190W, strain CNB1, active compounds read low 0.692 | S. cerevisiae deletion strains, locus YLL026W, active compounds read low 0.926 | S. cerevisiae deletion strains, locus YLR027C, strain aat2, active compounds read low 0.909 | S. cerevisiae deletion strains, locus YLR058C, strain SHM2, active compounds read low 0.887 | S. cerevisiae deletion strains, locus YLR221C, strain rsa3, active compounds read low 0.905 | S. cerevisiae deletion strains, locus YLR262C, strain YPT6 (second series), active compounds read low 0.717 | S. cerevisiae deletion strains, locus YLR320W, strain mms22, active compounds read low 0.797 | S. cerevisiae deletion strains, locus YLR342W, strain FKS1 (second series), active compounds read low 0.774 | S. cerevisiae deletion strains, locus YLR342W, strain FKS1, active compounds read low 0.832 | S. cerevisiae deletion strains, locus YLR418C, strain cdc73, active compounds read low 0.385 | S. cerevisiae deletion strains, locus YML016C, strain PPZ1, active compounds read low 0.906 | S. cerevisiae deletion strains, locus YMR058W, strain fet3, active compounds read low 0.863 | S. cerevisiae deletion strains, locus YMR125W, strain sto1, active compounds read low 0.819 | S. cerevisiae deletion strains, locus YMR129W, active compounds read low 0.874 | S. cerevisiae deletion strains, locus YMR307W, strain GAS1, active compounds read low 0.583 | S. cerevisiae deletion strains, locus YNL067W, strain RPL9B, active compounds read low 0.842 | S. cerevisiae deletion strains, locus YNL071W, strain lat1, active compounds read low 0.762 | S. cerevisiae deletion strains, locus YNL128W, strain TEP1, active compounds read low 0.202 | S. cerevisiae deletion strains, locus YNL153C, strain GIM3, active compounds read low 0.709 | S. cerevisiae deletion strains, locus YNL209W, strain ssb2, active compounds read low 0.848 | S. cerevisiae deletion strains, locus YNL233W, strain BNI4, active compounds read low 0.749 | S. cerevisiae deletion strains, locus YNL248C, strain rpa49, active compounds read low 0.714 | S. cerevisiae deletion strains, locus YNL307C, strain MCK1, active compounds read low 0.863 | S. cerevisiae deletion strains, locus YNL322C, strain KRE1, active compounds read low 0.686 | S. cerevisiae deletion strains, locus YNR052C, strain pop2, active compounds read low 0.731 | S. cerevisiae deletion strains, locus YOL006C, strain TOP1, active compounds read low 0.382 | S. cerevisiae deletion strains, locus YOR070C, strain gyp1, active compounds read low 0.91 | S. cerevisiae deletion strains, locus YOR080W, strain dia2, active compounds read low 0.892 | S. cerevisiae deletion strains, locus YOR083W, strain WHI5, active compounds read low 0.804 | S. cerevisiae deletion strains, locus YOR106W, strain vam3, active compounds read low 0.754 | S. cerevisiae deletion strains, locus YOR265W, strain rbl2, active compounds read low 0.92 | S. cerevisiae deletion strains, locus YOR270C, strain vph1, active compounds read low 0.728 | S. cerevisiae deletion strains, locus YPL051W, strain arl3, active compounds read low 0.914 | S. cerevisiae deletion strains, locus YPL106C, strain sse1, active compounds read low 0.468 | S. cerevisiae deletion strains, strain wtn01, active compounds read low 0.775 | S. cerevisiae strains, strain wild type, active compounds read low 0.484
